# Data: PubChem BioAssay (NCATS)
# Records with an inconclusive call do not appear. Where a call stands in place of a potency, no number is given. The source made the active and inactive calls. Calls come from the whole dose curve; as a rule, active = well fitted inhibition curve with a large enough effect; inconclusive = small, poorly fitted or top-dose-only effect; inactive = flat fitted curve, though single readings scatter.
# Target: Ubiquitin carboxyl-terminal hydrolase 1 (Homo sapiens) (UniProt O94782)
# Sequence (O94782 whole entry, looked up): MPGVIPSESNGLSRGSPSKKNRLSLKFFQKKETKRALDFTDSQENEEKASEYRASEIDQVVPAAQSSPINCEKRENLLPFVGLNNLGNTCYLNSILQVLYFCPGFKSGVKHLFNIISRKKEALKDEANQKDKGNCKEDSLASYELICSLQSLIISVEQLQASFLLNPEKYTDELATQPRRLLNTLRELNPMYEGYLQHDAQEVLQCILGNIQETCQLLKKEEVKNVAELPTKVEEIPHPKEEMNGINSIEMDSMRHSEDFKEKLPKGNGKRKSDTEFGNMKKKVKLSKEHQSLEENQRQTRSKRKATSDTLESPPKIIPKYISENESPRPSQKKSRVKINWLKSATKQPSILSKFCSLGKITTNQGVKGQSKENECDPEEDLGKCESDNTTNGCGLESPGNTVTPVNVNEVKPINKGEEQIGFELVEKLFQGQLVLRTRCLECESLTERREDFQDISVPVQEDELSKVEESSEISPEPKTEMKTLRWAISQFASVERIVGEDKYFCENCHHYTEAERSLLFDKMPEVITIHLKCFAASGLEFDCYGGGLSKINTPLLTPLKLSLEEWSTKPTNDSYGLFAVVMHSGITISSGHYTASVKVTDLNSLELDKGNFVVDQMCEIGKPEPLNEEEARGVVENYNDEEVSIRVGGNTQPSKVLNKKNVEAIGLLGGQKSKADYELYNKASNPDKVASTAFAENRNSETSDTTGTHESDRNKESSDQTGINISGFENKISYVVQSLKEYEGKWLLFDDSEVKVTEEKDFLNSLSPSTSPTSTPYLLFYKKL
# Test: Inhibitors of USP1/UAF1: Pilot qHTS (AID 504865);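 note: rhodamine fluorescence freed from ubiquitin-rhodamine substrate followed over time; top concentration of the series differs between compounds; nearly all actives have a fitted effect of over 35% in size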
# Details: purified USP1/UAF1, Ub-rhodamine cleavage fluorescence; series mostly up to 114 µM
# Method in brief: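 Deubiquitinase activity followed as kinetic rhodamine fluorescence release from 150 nM Ub-Rho. 1 nM USP1/UAF1 with compound, after 15 min room-temperature preincubation, in HEPES pH 7.8 buffer containing TCEP, EDTA, BSA and Tween-20.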
row,SMILES,Potency
1,N[C@H](C(=O)O)c1ccc(C(=O)O)cc1,inactive
2,C=C[C@@]1(C)CC(=O)[C@@]2(O)[C@@]3(C)[C@@H](O)CCC(C)(C)[C@@H]3[C@H](O)[C@H](OC(C)=O)[C@@]2(C)O1,inactive
3,c1ccc2oc(C3=NCCN3)cc2c1,inactive

# Target: DNA dC->dU-editing enzyme APOBEC-3G (Homo sapiens) (UniProt Q9HC16)
# Sequence (Q9HC16 whole entry, looked up): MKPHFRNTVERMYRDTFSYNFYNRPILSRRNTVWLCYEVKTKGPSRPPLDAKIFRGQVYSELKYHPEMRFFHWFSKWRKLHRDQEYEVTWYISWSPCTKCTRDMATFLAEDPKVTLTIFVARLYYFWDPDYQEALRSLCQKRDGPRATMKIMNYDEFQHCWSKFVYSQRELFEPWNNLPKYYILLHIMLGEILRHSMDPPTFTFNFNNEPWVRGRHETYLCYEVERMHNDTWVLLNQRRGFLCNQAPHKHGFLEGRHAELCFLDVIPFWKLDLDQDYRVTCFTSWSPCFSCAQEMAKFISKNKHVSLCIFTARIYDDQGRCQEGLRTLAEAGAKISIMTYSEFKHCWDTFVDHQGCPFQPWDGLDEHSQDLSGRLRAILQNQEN
# Test: qHTS for inhibitors of Vif-A3G interactions: Validation (AID 588379)
# Details: Vif-A3G protein interaction assay; series mostly up to 46.1 µM
# Method in brief: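 HeLa cells stably expressing Vif and A3G-eYFP, 700 cells/well, incubated overnight at 37 deg C, then exposed to compound overnight at 37 deg C. Inhibition of Vif-mediated degradation read as increased yellow fluorescence (Ex 488/Em 500-530) by laser-scanning cytometry.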
row,SMILES,Potency
1,N[C@H](C(=O)O)c1ccc(C(=O)O)c(O)c1,inactive
2,O=C(O)Cc1cc2ccccc2nc1C(=O)O,inactive
3,CC(N)=NCCC[C@H](N)C(=O)O,inactive
4,N[C@@H]1CCN(O)C1=O,inactive
5,NC[C@](O)(CS(=O)(=O)O)c1ccc(Cl)cc1,inactive
6,CO[C@@]12C[C@@H](COC(=O)c3cncc(Br)c3)CN(C)[C@H]1Cc1cn(C)c3cccc2c13,inactive
7,O=C(O)COc1ccc(OCCNC[C@@H](O)COc2ccccc2)cc1,inactive
8,COC(=O)[C@@H]1[C@@H]2C[C@H]3c4[nH]c5ccccc5c4CCN3C[C@@H]2CC[C@@H]1O,inactive
9,N[C@H](Cc1cnc[nH]1)C(=O)O,inactive
10,N[C@H](CCC(=O)NCC(=O)O)C(=O)O,inactive
11,CC1=C(\C=C/C(C)=C/C=C\C(C)=C\C(=O)O)C(C)(C)CCC1,inactive
12,CCC(=O)O[C@H](CC(=O)O)C[N+](C)(C)C,inactive
13,N[C@]1(C(=O)O)CCc2cc(C(=O)O)ccc21,inactive
14,C[C@@](N)(C(=O)O)c1ccc(P(=O)(O)O)cc1,inactive
15,C[C@H](C[C@H](N)C(=O)O)C(=O)O,inactive
16,O=C(O)[C@H]1CCCNC1,inactive
17,O=C(O)[C@H]1CN(CCCP(=O)(O)O)CCN1,inactive
18,NCCC(=O)O,inactive

row,SMILES,Potency
1,CCN(Cc1ccncc1)C(=O)[C@@H](CO)c1ccccc1,inactive
2,N[C@@H](C(=O)O)c1ccc(P(=O)(O)O)cc1,inactive
3,N[C@H](C(=O)O)c1nn[nH]n1,inactive
4,N[C@H](C(=O)O)[C@@H]1C[C@@H]1C(=O)O,inactive
5,CNCC[C@H](Oc1ccccc1OC)c1ccccc1,inactive
6,C[C@H](N=C(NC#N)Nc1ccncc1)C(C)(C)C,inactive
7,CC[C@](N)(CCC(=O)O)C(=O)O,inactive
8,CC(N)=NCCCC[C@H](N)C(=O)O,inactive
9,C[C@@H](CCc1ccc(O)cc1)NCCc1ccc(O)c(O)c1,inactive
10,CC(C)[C@@H]1[C@H]2CC[C@H](C2)[C@H]1N,inactive
11,C[C@@H]1C[C@@H]2[C@H]3CCC4=CC(=O)C=C[C@]4(C)[C@]3(F)[C@@H](O)C[C@@]2(C)[C@@]1(O)C(=O)CO,inactive
12,C=C[C@@]1(C)CC(=O)[C@@]2(O)[C@@]3(C)[C@@H](O)CCC(C)(C)[C@@H]3[C@H](O)[C@H](OC(C)=O)[C@@]2(C)O1,inactive
13,N[C@H](CCC(=O)N[C@H](CSN=O)C(=O)NCC(=O)O)C(=O)O,inactive
14,c1ccc2oc(C3=NCCN3)cc2c1,inactive
15,CC(C)(C)NC[C@H](O)COc1cccc2[nH]c(=O)[nH]c12,inactive
16,CCC(=O)N[C@@H]1Cc2ccccc2[C@@H](c2ccccc2)C1,inactive
17,S=C(S)O[C@@H]1C[C@@H]2C[C@H]1[C@@H]1CCC[C@H]21,inactive

# Test system: Zika virus NS2B-NS3 protease
# Test: Primary screen GU AMC qHTS for Zika virus inhibitors (AID 1347154); note: nearly all actives have a fitted effect of over 70% in size; note: potency is the fitted concentration of half-maximal effect
# Details: Zika NS2B-NS3 unlinked protease, AMC fluorogenic substrate; series mostly up to 54.1 µM
# Method in brief: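 Unlinked Zika NS2B hydrophilic domain–NS3 protease complex at 25 nM in 10 mM Tris-HCl pH 8.0, 0.01% Tween 20, with an AMC peptide substrate. Fluorescence change (340/450 nm) over 15 min at room temperature, normalized to controls, fitted to 4-parameter Hill.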
row,SMILES,Potency
1,CC[N+](C)(CC)CCC[n+]1c(-c2ccccc2)c2cc(N)ccc2c2ccc(N)cc21,inactive
2,N[C@H](C(=O)O)c1ccc(C(=O)O)c(O)c1,26.7 µM (active)
3,O=C(O)Cc1cc2ccccc2nc1C(=O)O,inactive
4,CC(N)=NCCC[C@H](N)C(=O)O,inactive
5,N[C@@H]1CCN(O)C1=O,inactive
6,NC[C@](O)(CS(=O)(=O)O)c1ccc(Cl)cc1,inactive
7,CO[C@@]12C[C@@H](COC(=O)c3cncc(Br)c3)CN(C)[C@H]1Cc1cn(C)c3cccc2c13,inactive
8,COc1ccccc1NC(=O)Nc1nc(-c2cccnc2)nc2ccccc12,inactive
9,CC(C)SC(=N)N,inactive
10,O=C(O)COc1ccc(OCCNC[C@@H](O)COc2ccccc2)cc1,inactive
11,COC(=O)[C@@H]1[C@@H]2C[C@H]3c4[nH]c5ccccc5c4CCN3C[C@@H]2CC[C@@H]1O,inactive
12,N[C@H](Cc1cnc[nH]1)C(=O)O,inactive
13,N[C@H](CCC(=O)NCC(=O)O)C(=O)O,inactive
14,CC1=C(\C=C/C(C)=C/C=C\C(C)=C\C(=O)O)C(C)(C)CCC1,inactive
15,CCC(=O)O[C@H](CC(=O)O)C[N+](C)(C)C,inactive
16,N[C@]1(C(=O)O)CCc2cc(C(=O)O)ccc21,inactive
17,C[C@@](N)(C(=O)O)c1ccc(P(=O)(O)O)cc1,inactive
18,C[C@H](C[C@H](N)C(=O)O)C(=O)O,inactive
19,O=C(O)[C@H]1CCCNC1,inactive
20,O=C(O)[C@H]1CN(CCCP(=O)(O)O)CCN1,inactive

row,SMILES,Potency
1,NCCC(=O)O,inactive
2,CCN(Cc1ccncc1)C(=O)[C@@H](CO)c1ccccc1,inactive
3,N[C@@H](C(=O)O)c1ccc(P(=O)(O)O)cc1,inactive
4,C[C@@](N)(C(=O)O)c1ccc(C(=O)O)cc1,inactive
5,N[C@H](C(=O)O)c1nn[nH]n1,inactive
6,N[C@H](C(=O)O)[C@@H]1C[C@@H]1C(=O)O,inactive
7,CNCC[C@H](Oc1ccccc1OC)c1ccccc1,inactive
8,C[C@H](N=C(NC#N)Nc1ccncc1)C(C)(C)C,inactive
9,CC[C@](N)(CCC(=O)O)C(=O)O,inactive
10,CC(N)=NCCCC[C@H](N)C(=O)O,inactive
11,C[C@@H](CCc1ccc(O)cc1)NCCc1ccc(O)c(O)c1,inactive
12,CC(C)[C@@H]1[C@H]2CC[C@H](C2)[C@H]1N,inactive
13,N[C@H](C(=O)O)c1ccc(C(=O)O)cc1,inactive
14,C[C@@H]1C[C@@H]2[C@H]3CCC4=CC(=O)C=C[C@]4(C)[C@]3(F)[C@@H](O)C[C@@]2(C)[C@@]1(O)C(=O)CO,inactive
15,C=C[C@@]1(C)CC(=O)[C@@]2(O)[C@@]3(C)[C@@H](O)CCC(C)(C)[C@@H]3[C@H](O)[C@H](OC(C)=O)[C@@]2(C)O1,inactive
16,N[C@H](CCC(=O)N[C@H](CSN=O)C(=O)NCC(=O)O)C(=O)O,inactive
17,c1ccc2oc(C3=NCCN3)cc2c1,inactive
18,CC(C)(C)NC[C@H](O)COc1cccc2[nH]c(=O)[nH]c12,inactive
19,CCC(=O)N[C@@H]1Cc2ccccc2[C@@H](c2ccccc2)C1,inactive
20,S=C(S)O[C@@H]1C[C@@H]2C[C@H]1[C@@H]1CCC[C@H]21,inactive
